From PubChem BioAssay
Calls of active or inactive are those of the source.

Assays:
[1] = compounds binding Alexa647 anti-His antibody – biochemical, small-molecule microarray, 635 nm fluorescence, artefact control for SMM control protein annotation, primary screen (AID 1128); details: higher = more signal;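 further: score merges feature fluorescence with signal-to-noise for each printed compound spot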
[2] = test system: Human papillomavirus type 1a E7 protein (residues 1-88); experiment: HPV1a E7 small-molecule binders, primary screen, biochemical, small-molecule microarray, residues 1-88, 635 nm (AID 1129); details: small-molecule microarray binding, fluorescence 635 nm; higher = more signal
[3] = biological target: Focal adhesion kinase 1 (Homo sapiens) (UniProt Q05397); experiment: PTK2 protein binding on printed compound slides – biochemical, small-molecule microarray, 635/667 nm fluorescence, BSA, DTT, primary screen (AID 1130); details: 635 nm fluorescence, higher = more signal;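 further: composite of spot emission at 667 nm and signal to noise over triplicate slides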
[4] = test system: Fibrinogen (Alexa647-labelled); experiment: Alexa647-fibrinogen binding to printed small molecules – biochemical, small-molecule microarray, 635/667 nm fluorescence, artefact control for SMM control-protein annotation, profiling panel (AID 1131); details: fibrinogen-A647 binding fluorescence, higher = more signal;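 further: z-score merges 667 nm fluorescence with per-spot signal-to-noise over triplicate slides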
[5] = biological target: Follistatin (Homo sapiens) (UniProt P19883); experiment: FST protein binding to printed compounds – biochemical, small-molecule microarray, 635/667 nm fluorescence, primary screen (AID 1132); details: 635 nm fluorescence, higher = more signal
[6] = biological target: Fibroblast growth factor 2 (Homo sapiens) (UniProt P09038); experiment: basic fibroblast growth factor binding to printed compounds – biochemical, small-molecule microarray, 635/667 nm fluorescence, primary screen (AID 1133); details: FGF2, fluorescence 635/667, higher = more signal
[7] = JC-1 mitochondrial potential readout, lung cancer cells – cell-based, A549, JC-1 fluorescence, basal, 24 h, 100 nL, profiling panel (AID 1138); details: higher = more signal;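 further: A549 lung adenocarcinoma cells under basal conditions with no added stimulus; test concentration not given here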
Lefty1 = Lefty1 protein binding to printed compounds – biochemical, small-molecule microarray, 635/667 nm fluorescence, primary screen (AID 1139); details: fluorescence 635/667, higher = more signal
[8] = test system: wheat germ agglutinin (Triticum aestivum), Alexa647-labelled; experiment: Alexa647-WGA lectin binding to printed small molecules – biochemical, small-molecule microarray, 635/667 nm fluorescence, artefact control for SMM control-protein annotation, profiling panel (AID 1140); details: WGA-A647 binding, 635 nm fluorescence, higher = more signal;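 further: score merges 667 nm feature emission with signal to noise over triplicate slides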
[9] = biological target: Luciferin 4-monooxygenase (Photinus pyralis) (UniProt P08659); experiment: inhibition of purified Photinus pyralis luciferase – biochemical, luminescence, purified enzyme, 2006 set, primary screen (AID 1141); details: purified firefly luciferase, SteadyGlo luminescence, 30 min; higher = more signal, called active from +8 up or from −8 down;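 further: cell-free assay with purified firefly luciferase at 100 ng per well in PBS; test concentration not given here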
Chain of Luciferin 4-monooxygenase (Photinus pyralis) (P08659 whole entry, looked up): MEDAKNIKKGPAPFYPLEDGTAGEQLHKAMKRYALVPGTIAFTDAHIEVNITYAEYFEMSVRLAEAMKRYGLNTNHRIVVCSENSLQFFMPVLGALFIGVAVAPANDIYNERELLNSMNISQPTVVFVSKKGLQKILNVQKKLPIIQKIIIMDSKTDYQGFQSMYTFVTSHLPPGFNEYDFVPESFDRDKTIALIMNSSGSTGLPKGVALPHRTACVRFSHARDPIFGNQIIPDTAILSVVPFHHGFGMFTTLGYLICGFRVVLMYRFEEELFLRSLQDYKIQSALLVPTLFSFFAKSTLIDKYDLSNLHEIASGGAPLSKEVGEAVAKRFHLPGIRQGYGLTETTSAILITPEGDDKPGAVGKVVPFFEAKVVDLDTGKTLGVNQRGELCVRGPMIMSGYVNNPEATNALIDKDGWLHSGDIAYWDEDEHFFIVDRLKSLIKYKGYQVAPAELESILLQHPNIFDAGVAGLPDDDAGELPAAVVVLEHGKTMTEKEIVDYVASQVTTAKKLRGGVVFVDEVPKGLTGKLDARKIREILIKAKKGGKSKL

Chain of Follistatin (Homo sapiens) (P19883 whole entry, looked up): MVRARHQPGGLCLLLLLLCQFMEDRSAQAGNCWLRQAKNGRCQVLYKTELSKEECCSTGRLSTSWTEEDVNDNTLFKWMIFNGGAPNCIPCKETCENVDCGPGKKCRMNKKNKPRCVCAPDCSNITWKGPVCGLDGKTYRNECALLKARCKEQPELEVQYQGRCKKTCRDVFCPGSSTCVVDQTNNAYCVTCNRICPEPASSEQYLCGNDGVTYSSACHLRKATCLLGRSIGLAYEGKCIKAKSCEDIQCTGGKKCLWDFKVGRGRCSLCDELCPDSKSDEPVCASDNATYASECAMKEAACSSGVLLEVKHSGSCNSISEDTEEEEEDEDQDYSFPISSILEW
Chain of Fibroblast growth factor 2 (Homo sapiens) (P09038 whole entry, looked up): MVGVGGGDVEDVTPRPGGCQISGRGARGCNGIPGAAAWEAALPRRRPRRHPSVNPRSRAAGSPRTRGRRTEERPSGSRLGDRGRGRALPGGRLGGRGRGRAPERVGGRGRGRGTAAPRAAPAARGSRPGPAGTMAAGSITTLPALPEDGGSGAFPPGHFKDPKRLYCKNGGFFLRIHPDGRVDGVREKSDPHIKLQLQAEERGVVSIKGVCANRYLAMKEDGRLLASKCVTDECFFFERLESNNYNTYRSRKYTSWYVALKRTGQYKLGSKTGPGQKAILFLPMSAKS
Chain of Focal adhesion kinase 1 (Homo sapiens) (Q05397 whole entry, looked up): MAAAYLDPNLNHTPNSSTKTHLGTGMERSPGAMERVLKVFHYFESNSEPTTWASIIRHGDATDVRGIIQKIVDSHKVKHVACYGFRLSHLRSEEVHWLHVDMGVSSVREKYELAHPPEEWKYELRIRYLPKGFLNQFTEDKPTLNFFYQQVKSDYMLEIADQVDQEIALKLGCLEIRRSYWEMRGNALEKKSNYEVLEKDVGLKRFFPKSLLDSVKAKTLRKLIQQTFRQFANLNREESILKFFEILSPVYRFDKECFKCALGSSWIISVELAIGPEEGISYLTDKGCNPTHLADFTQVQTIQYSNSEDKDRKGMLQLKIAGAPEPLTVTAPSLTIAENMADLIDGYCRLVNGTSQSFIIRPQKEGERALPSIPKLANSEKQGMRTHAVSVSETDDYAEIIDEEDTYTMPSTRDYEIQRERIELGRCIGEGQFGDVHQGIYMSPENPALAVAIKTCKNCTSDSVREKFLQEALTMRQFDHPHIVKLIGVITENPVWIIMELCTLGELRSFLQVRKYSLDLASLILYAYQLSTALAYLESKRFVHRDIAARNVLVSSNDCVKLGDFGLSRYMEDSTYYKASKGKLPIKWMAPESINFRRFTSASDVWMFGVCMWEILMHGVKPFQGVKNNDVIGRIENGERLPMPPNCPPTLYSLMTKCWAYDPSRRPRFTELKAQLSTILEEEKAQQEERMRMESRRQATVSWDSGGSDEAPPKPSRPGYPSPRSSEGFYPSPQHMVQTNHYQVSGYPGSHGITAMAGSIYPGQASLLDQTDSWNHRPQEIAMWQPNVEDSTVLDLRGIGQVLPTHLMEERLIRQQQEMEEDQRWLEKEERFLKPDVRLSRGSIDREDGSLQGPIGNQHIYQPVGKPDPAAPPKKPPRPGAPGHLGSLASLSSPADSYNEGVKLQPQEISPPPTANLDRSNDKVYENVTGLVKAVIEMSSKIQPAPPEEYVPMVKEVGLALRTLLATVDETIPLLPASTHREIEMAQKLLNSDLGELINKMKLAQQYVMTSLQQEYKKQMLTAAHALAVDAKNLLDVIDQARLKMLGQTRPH

Row | SMILES | composite z-score [1] | composite z-score [2] | composite z-score [3] | composite z-score [4] | composite z-score [5] | composite z-score [6] | z-score [7] | composite z-score (Lefty1) | composite z-score [8] | z-score [9]
1 | C=C(/C(=C/C[C@@H](OC(C)=O)c1ccc(OCCO)cc1)c1cc(C(=O)OC)ccc1OC)C(C)C | 1.81 | 0.999 | 0.211 | 0.665 | 0.776 | 1.11 | 0.471 | 1.36 | 0.85 | -0.6 (inactive)
2 | CN(C)CCCNC(=O)[C@@H]1c2ccccc2C(=O)N(C2CCCCC2)[C@H]1c1ccc(CO)cc1 | 2.58 | 1.24 | -0.0457 | 0.508 | 1.35 | 1.3 | 0.494 | 1.04 | 0.277 | 0.876 (inactive)
3 | COCCCNC(=O)[C@@]1(c2ccc([N+](=O)[O-])cc2)CC(=O)N(C(C)C)[C@@H]1c1ccc(CO)cc1 | -0.92 | -0.085 | 0.756 | -0.779 | 0.559 | 0.352 | 0.296 | -0.0938 | 0.174 | -0.985 (inactive)
4 | CCOC(=O)C1=CCN(S(=O)(=O)c2ccc(C)cc2)C1c1ccccc1 (stereo not given) | 0.843 | 1.2 | 0.656 | 0.609 | 0.467 | 0.835 | 0.942 | 0.0842 | 0.652 | 1.75 (inactive)
5 | CC1CC/C=C\[C@H]2OC34C=CCN(C(C)(C)C)C(=O)[C@H]3N(C(CO)C(C)C)C(=O)[C@@H]4C2C(=O)O1 (stereo not given in full) | -0.0256 | -0.181 | 0.102 | -1.26 | 0.276 | 0.365 | -0.428 | 0.659 | -0.324 | -0.0671 (inactive)
6 | Cc1ccc(S[C@]2(C(=O)NCc3ccccc3)CC(=O)N(Cc3cc(C(F)(F)F)cc(C(F)(F)F)c3)[C@@H]2c2ccc(CO)cc2I)cc1 | -1.1 | -0.774 | 0.438 | -0.885 | -1.18 | -1.45 | 1.61 | -1.25 | -0.799 | -0.461 (inactive)
7 | C=C(COC)C(=O)CC[C@H](OC(=O)c1cccnc1)c1ccc(CO)o1 | 0.784 | 0.113 | -0.163 | 0.978 | 1.34 | 1.26 | -0.595 | 1.15 | 0.264 | -0.721 (inactive)
8 | C=C(CCCC)/C(=C/C[C@H](OC(C)=O)c1ccc(OCCO)cc1)c1cc(C(=O)OC)ccc1OC | 0.124 | 1.04 | 0.667 | 0.046 | 0.935 | 0.103 | 1.78 | 0.929 | 0.775 | -1.69 (inactive)
9 | COC(=O)[C@@]1(Cc2ccc(F)cc2)[C@H]2c3cc(C(=O)N4CCCC4)n(C)c3C[C@H]2CN1C(=O)c1ccccc1 | 2.46 | 1.23 | 0.746 | 0.422 | 0.253 | -0.325 | 0.312 | -0.983 | 0.0993 | 0.745 (inactive)
10 | [N-]=[N+]=NCc1ccccc1C[C@@]1(C(=O)N2CCCCC2)N=C(c2ccc(OCCCO)cc2)O[C@@H]1c1ccccc1CN=[N+]=[N-] | -0.174 | 1.18 | 0.457 | 1.02 | 0.913 | 0.74 | 0.342 | -0.611 | 1.28 | -0.57 (inactive)
11 | CN1C(=O)C2C=CC(C(O)c3cc(C(F)(F)F)cc(C(F)(F)F)c3)N(NC(=O)OC(C)(C)C)C2C1=O (stereo not given) | 1.12 | 1.2 | 0.753 | 0.982 | 1.27 | -0.396 | 0.717 | 0.369 | 0.713 | 0.75 (inactive)
12 | O=C1[C@@]23C=C(Br)[C@H](C[C@@H]2COC3)[C@@]12CO2 | 0.192 | 0.247 | 0.0493 | 0.161 | 0.397 | 0.423 | -0.0605 | 0.414 | 0.0439 | 0.44 (inactive)
13 | COCCCNC(=O)[C@@]1(Sc2ccc(C)cc2)CC(=O)N(Cc2ccccc2Cl)[C@@H]1c1ccc(CO)cc1I | 1.32 | -0.943 | 0.345 | -1.49 | -0.242 | -0.765 | 0.919 | -0.959 | -0.691 | -0.181 (inactive)
14 | COc1ccc([Si](C)(C)[C@@H]2[C@@H](CCn3cc([C@H](O)c4ccccc4)nn3)O[C@]3(C(=O)N(Cc4cccc(N5C(=O)c6cccc7cccc5c67)c4)c4ccccc43)[C@H]2C)cc1 | 0.195 | -0.34 | -0.426 | -0.759 | -0.0585 | -0.758 | 0.794 | 0.199 | -0.228 | 0.148 (inactive)
